PubChem BioAssay AID525 (The Scripps Research Institute Molecular Screening Center, 2006)
In all, about 65,000 compounds went through this assay and about 360 (0.55%) were called active.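 How the source made its calls: active means inhibition above the mean inhibition of all tested compounds plus 3 SD (cut at about 48% in these data); inactive means the rest.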 The entries come from a sample that favours actives as a whole.

biological target: Steroidogenic factor 1 (Homo sapiens) (UniProt Q13285); test: suppressors of SF-1 driven luciferase transcription – cell-based, CHO-K1, Gal4-SF-1 LBD, luciferase luminescence, primary screen (AID 525); conditions: CHO-K1 Gal4-SF-1 LBD luciferase reporter; at 10 µM; active compounds read high;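 further: 0% = SF-1 transfected cells with DMSO and 100% = mock-transfected cells lacking SF-1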
Sequence (Q13285 whole entry, looked up, the tested form may be a part): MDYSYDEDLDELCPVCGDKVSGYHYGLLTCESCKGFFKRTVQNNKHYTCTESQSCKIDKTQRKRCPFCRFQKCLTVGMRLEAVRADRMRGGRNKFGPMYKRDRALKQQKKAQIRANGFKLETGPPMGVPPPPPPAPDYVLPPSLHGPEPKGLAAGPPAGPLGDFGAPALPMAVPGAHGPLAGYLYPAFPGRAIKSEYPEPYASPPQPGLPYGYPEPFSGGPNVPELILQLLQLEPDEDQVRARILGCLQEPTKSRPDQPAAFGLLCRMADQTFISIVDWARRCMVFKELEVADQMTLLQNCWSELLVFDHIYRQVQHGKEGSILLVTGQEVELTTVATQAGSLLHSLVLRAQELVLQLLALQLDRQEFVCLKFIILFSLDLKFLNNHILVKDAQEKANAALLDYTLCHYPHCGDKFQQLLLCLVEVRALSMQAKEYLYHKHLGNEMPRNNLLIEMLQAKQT

`C[N+]1(CCNC(=O)/C=N/O)CCCCC1` was tested. Which inhibition did it give?
The inhibition was 3.2% (inactive).

For `Cc1noc(/C=C/N(C)C)c1S(=O)(=O)N1CCCC(C(=O)NCc2ccco2)C1` (stereo unspecified), which inhibition is on record?
The inhibition was 15% (inactive).

With `CCC(=O)Oc1cccc(C(=O)Nc2ccc(-c3nnc(-c4ccco4)o3)cc2)c1` as the compound, how does the inhibition read?
Its inhibition is -79.8% (inactive).

How did the inhibition turn out when `COC(=O)N1CN(C(=O)OC)CN(C(=O)OC)C1` was run?
The inhibition was -1.7% (inactive).

`O=C(Cn1cnc2c(cnn2-c2ccccc2)c1=O)NCc1ccccc1` was tested. Which inhibition did it give?
The inhibition was -70.3% (inactive).

How did the inhibition turn out when `COc1ccc(OC)c(Nc2nc(-c3ccc(O)c(O)c3)cs2)c1` was run?
The inhibition was 85.3% (active).

Which inhibition does the source give for `CCOC(=O)CCC(=O)OCC(=O)NC(C)C1CC2CCC1C2` (stereo unspecified) here?
The inhibition was 0.5% (inactive).

With `CC1=C(C(=O)OCc2ccccc2)C(c2ccco2)n2ncnc2N1` (stereo unspecified) as the compound, how does the inhibition read?
The inhibition was 14.7% (inactive).

`COc1ccc(-n2ncc3c(N4CCc5ccccc54)ncnc32)cc1` was tested. Which inhibition did it give?
The inhibition was -59.8% (inactive).

With `O=C(O)C1CCCN(S(=O)(=O)c2cccc3cccnc23)C1` (stereo unspecified) as the compound, how does the inhibition read?
The inhibition was -5.7% (inactive).

How did the inhibition turn out when `CC(C)COC(=O)c1ccc(NC(=O)C2C3C=CC(C3)C2C(=O)O)cc1` (stereo unspecified) was run?
Its inhibition is -63.7% (inactive).

With `Cc1cccc(CC(=O)Nc2c3c(nn2-c2cccc(Cl)c2)CS(=O)C3)c1` (stereo unspecified) as the compound, how does the inhibition read?
The inhibition was 13.6% (inactive).

Which inhibition does the source give for `COc1ccccc1Nc1ncnc2c1oc1ccccc12` here?
The inhibition was -91.8% (inactive).

For `CC(C)C(c1nnnn1Cc1ccccc1)N1CCC(C(N)=O)CC1` (stereo unspecified), which inhibition is on record?
Its inhibition is 7.4% (inactive).

`CC(C)Cc1cc(C(=O)NCCc2ccccc2)no1` was tested. Which inhibition did it give?
Its inhibition is -80.7% (inactive).

`COc1ccccc1Oc1ccc(S(=O)(=O)Nc2cccnc2)cc1` was tested. Which inhibition did it give?
The inhibition was 13.8% (inactive).

How did the inhibition turn out when `O=C(CN1CCN(c2ccccn2)CC1)NCc1cccs1` was run?
The inhibition was -7.1% (inactive).

Which inhibition does the source give for `CC(C)(C)NC(=O)Cn1nnc(-c2ccccc2Cl)n1` here?
Its inhibition is -50% (inactive).

`O=C(C1CCN(S(=O)(=O)c2cnc[nH]2)CC1)N1CCN(Cc2ccc3c(c2)OCO3)CC1` was tested. Which inhibition did it give?
The inhibition was 6.1% (inactive).

`CCOC(=O)N1CCN(C(=O)C2CCCN(c3ncnc4c3sc3cccc(F)c34)C2)CC1` (stereo unspecified) was tested. Which inhibition did it give?
Its inhibition is 2.8% (inactive).

Which inhibition does the source give for `Cc1cc(C)c(NC(=O)CS(=O)CC(=O)Nc2cccnc2)c(C)c1` (stereo unspecified) here?
Its inhibition is 2.2% (inactive).

For `Cn1c(=O)c2c(nc(SCCNS(=O)(=O)c3ccccc3)n2C)n(C)c1=O`, which inhibition is on record?
Its inhibition is 13.3% (inactive).

How did the inhibition turn out when `O=C(c1cccc(C(=O)N2CCc3ccccc32)n1)N1CCc2ccccc21` was run?
The inhibition was 0.9% (inactive).

`CCOc1cccc(NC(=O)CC#N)c1` was tested. Which inhibition did it give?
Its inhibition is -9.5% (inactive).

`CCOC(=O)N1CCN(CC(=O)Nc2cc(C)nn2-c2nc3ccccc3s2)CC1` was tested. Which inhibition did it give?
The inhibition was -0.5% (inactive).

Which inhibition does the source give for `CCOC(=O)CNC(=O)CSc1nnc(-c2cccc(OC)c2)n1CC` here?
The inhibition was 12.5% (inactive).
